Several values for one entry are separate records, joined by “and”; a condition that tells them apart may be missing. Identical values can stand only once. Inconclusive results are not listed. Some compounds were tested as several samples or in several runs, with calls that do not always agree. Activity calls are given as the source filed them. The call rests on the fitted dose curve; in most records, active means well fitted inhibition curve with a large enough effect; inconclusive means small, poorly fitted or top-dose-only effect; inactive means flat fitted curve, though single readings scatter.
Legend:
JCK = assay: qHTS profiling for inhibitors of Plasmodium falciparum proliferation (AID 504749); further: potency means the concentration at half of the fitted maximal effect; conditions: P. falciparum in erythrocytes, SYBR Green DNA, 72 h; series mostly up to 28.7 µM
Method in brief: (§1)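 Readout was DNA-dye fluorescence from lysed cultures, ex 485/em 535 nm. Parasitized red cells had grown 72 h with compound; data scaled between 0.29 uM artemisinin and DMSO wells and corrected using vehicle-only plates.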

N140 = assay: as above; conditions: P. falciparum in erythrocytes, SYBR Green DNA, 72 h; series mostly up to 28.7 µM
Method in brief: as §1

P94_40 = assay: as above; conditions: P. falciparum in erythrocytes, SYBR Green DNA, 72 h; series mostly up to 28.7 µM
Method in brief: as §1

PAD = assay: as above; conditions: P. falciparum in erythrocytes, SYBR Green DNA, 72 h; series mostly up to 28.7 µM
Method in brief: as §1

PC15 = assay: as above; conditions: P. falciparum in erythrocytes, SYBR Green DNA, 72 h; series mostly up to 28.7 µM
Method in brief: as §1

PC26 = assay: as above; conditions: P. falciparum in erythrocytes, SYBR Green DNA, 72 h; series mostly up to 28.7 µM
Method in brief: as §1

PC49 = assay: as above; conditions: P. falciparum in erythrocytes, SYBR Green DNA, 72 h; series mostly up to 28.7 µM
Method in brief: as §1

SC27B = assay: as above; conditions: P. falciparum in erythrocytes, SYBR Green DNA, 72 h; series mostly up to 28.7 µM
Method in brief: as §1

TAB113 = assay: as above; conditions: P. falciparum in erythrocytes, SYBR Green DNA, 72 h; series mostly up to 28.7 µM
Method in brief: as §1

CRL-7250 = normal cell line; assay: Cytotoxic Profiling of Annotated Libraries Using Quantitative High-Throughput Screening (AID 1296008); conditions: Five cell lines viability, CellTiter-Glo ATP luminescence, 48-72 h; max response: hits give low values; further: potency means the concentration at half of the fitted maximal effect; on max response: on the % scale 0 is the no-effect control and ±100 the full control effect
Method in brief: (§2)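 Cells exposed to compounds for 48 or 72 hr at 37 degrees Celsius. Viability read as ATP-coupled luminescence with CellTiter-Glo after 10 min at room temperature.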

HEK293 = assay: as above; conditions: Five cell lines viability, CellTiter-Glo ATP luminescence, 48-72 h; max response: hits give low values
Method in brief: as §2

HaCat [1] = assay: as above; conditions: Five cell lines viability, CellTiter-Glo ATP luminescence, 48-72 h; max response: hits give low values
Method in brief: as §2

KB-3-1 = assay: as above; conditions: Five cell lines viability, CellTiter-Glo ATP luminescence, 48-72 h; max response: hits give low values
Method in brief: as §2

NIH3T3 = assay: as above; conditions: Five cell lines viability, CellTiter-Glo ATP luminescence, 48-72 h; max response: hits give low values
Method in brief: as §2

HACAT [2] = assay: qHTS assay to identify novel small-molecules to repurpose for Merkel cell carcinoma treatment (AID 1296009); conditions: MCC and control cell lines, CellTiter-Glo viability, 72 h
Method in brief: (§3)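 Cells were incubated with compound for 72 hr at 37 degree celsius before CellTiter-Glo addition. Luminescence was normalized with no-cell wells as full cytotoxicity and DMSO as baseline.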

HEK293T = assay: as above; conditions: MCC and control cell lines, CellTiter-Glo viability, 72 h
Method in brief: as §3

TAB109 = assay: qHTS profiling for inhibitors of Plasmodium falciparum proliferation (AID 504749); further: potency means the concentration at half of the fitted maximal effect; conditions: P. falciparum in erythrocytes, SYBR Green DNA, 72 h; series mostly up to 28.7 µM
Method in brief: as §1

TAB165 = assay: as above; conditions: P. falciparum in erythrocytes, SYBR Green DNA, 72 h; series mostly up to 28.7 µM
Method in brief: as §1

P93_24 = assay: as above; conditions: P. falciparum in erythrocytes, SYBR Green DNA, 72 h; series mostly up to 28.7 µM
Method in brief: as §1

W2 = assay: as above; conditions: P. falciparum in erythrocytes, SYBR Green DNA, 72 h; series mostly up to 28.7 µM
Method in brief: as §1

[3] = at 44.8 µM (top of the series) unless noted
Further: nearly all actives have a fitted effect of over 60% in size.

CCn1cc(C(=O)O)c(=O)c2cc(F)c(N3CCNCC3)nc21
inactive: Potency (JCK) | Potency (N140) | Potency (P94_40) | Potency (PAD) | Potency (PC15) | Potency (PC26) | Potency (PC49) | Potency (SC27B) | Potency (TAB113) | max response (CRL-7250) -4.45% and -16.8% | max response (HEK293) -5.1% | outcome (HEK293) | max response (HaCat [1]) -2.73% | outcome (HaCat [1]) | max response (KB-3-1) -1.65% and 0.264% | outcome (NIH3T3) | outcome (HACAT [2]; [3]) | outcome (HEK293T; [3])

COC(=O)Nc1nc2ccc(S(=O)c3ccccc3)cc2[nH]1 (centres undefined)
active: Potency (CRL-7250) 7.5 µM | Potency (NIH3T3) 1.06 µM
inactive: max response (CRL-7250) -3.6% | outcome (HaCat [1]) | outcome (HACAT [2]; [3])

CN1CCN(c2c(F)cc3c(=O)c(C(=O)O)cn4c3c2OCN4C)CC1
inactive: Potency (JCK) | Potency (N140) | Potency (P94_40) | Potency (PAD) | Potency (PC15) | Potency (PC26) | Potency (PC49) | Potency (SC27B) | Potency (TAB109) | Potency (TAB113) | Potency (TAB165) | max response (CRL-7250) -0.174% | outcome (CRL-7250) | outcome (HaCat [1]) | max response (KB-3-1) -7.62% | outcome (KB-3-1) | max response (NIH3T3) 2.5% and 4.99% | outcome (HACAT [2]; at 17.4 µM (top of the series)) | outcome (HACAT [2]; at 44.8 µM (top of the series)) | outcome (HEK293T; [3]) inactive [at 17.4 µM]

S=P(N1CC1)(N1CC1)N1CC1
inactive: Potency (JCK) | Potency (N140) | Potency (P93_24) | Potency (P94_40) | Potency (PAD) | Potency (PC15) | Potency (PC26) | Potency (PC49) | Potency (SC27B) | Potency (TAB109) | Potency (TAB113) | Potency (TAB165) | Potency (W2) | max response (CRL-7250) -10.3% | outcome (CRL-7250) | outcome (HaCat [1]) | max response (KB-3-1) 19% and 33.9% and 9.73% | max response (NIH3T3) -7.91% | outcome (HACAT [2]; [3]) inactive [at 92 µM]

COC(=O)Nc1nc2ccc(C(=O)c3ccccc3)cc2[nH]1
active: Potency (CRL-7250) 5.9 µM | Potency (KB-3-1) 0.623 µM | Potency (NIH3T3) 18.8 µM and 2.64 µM
inactive: Potency (JCK) | Potency (N140) | Potency (P93_24) | Potency (P94_40) | Potency (PAD) | Potency (PC15) | Potency (PC49) | Potency (SC27B) | Potency (TAB109) | Potency (TAB113) | Potency (TAB165) | max response (HEK293) -90.7% | max response (HaCat [1]) 4.64% | outcome (HaCat [1]) | outcome (HACAT [2]; [3])

COc1cc(NS(=O)(=O)c2ccc(N)cc2)nc(OC)n1
inactive: Potency (JCK) | Potency (N140) | Potency (P93_24) | Potency (P94_40) | Potency (PAD) | Potency (PC15) | Potency (PC49) | Potency (SC27B) | Potency (TAB109) | Potency (TAB113) | Potency (TAB165) | Potency (W2) | max response (CRL-7250) -1.11% and -2.3% | max response (HEK293) 4.64% and 3.91% | outcome (HaCat [1]) | max response (KB-3-1) 3.08% | outcome (KB-3-1) | max response (NIH3T3) -5.03% and -1.81% | outcome (HACAT [2]; [3])

CC(C)(C)NC(=O)[C@H]1CC[C@H]2[C@@H]3CC[C@H]4NC(=O)C=C[C@]4(C)[C@H]3CC[C@]12C
inactive: max response (CRL-7250) -15.1% and -1.46% | max response (HaCat [1]) -13.8% and -8.14% | max response (KB-3-1) 9.49% and 2.45% | max response (NIH3T3) 2.59% | outcome (NIH3T3)

N[C@@H](C(=O)N[C@@H]1C(=O)N2C(C(=O)O)=C(Cl)CS[C@H]12)c1ccccc1
inactive: Potency (JCK) | Potency (N140) | Potency (P93_24) | Potency (P94_40) | Potency (PAD) | Potency (PC15) | Potency (PC26) | Potency (PC49) | Potency (SC27B) | Potency (TAB109) | Potency (TAB113) | Potency (TAB165) | Potency (W2) | max response (CRL-7250) 3.96% and -9.13% | outcome (HEK293) | outcome (HaCat [1]) | max response (KB-3-1) 16.8% and 8.23% | outcome (NIH3T3) | outcome (HACAT [2]; at 9.27 µM (top of the series)) | outcome (HACAT [2]; at 44.8 µM (top of the series)) | outcome (HEK293T; at 9.27 µM (top of the series)) | outcome (HEK293T; at 44.8 µM (top of the series))

O=C(O)c1cn(C2CC2)c2cc(N3CCNCC3)c(F)cc2c1=O
inactive: Potency (JCK) | Potency (PAD) | Potency (PC15) | Potency (PC49) | Potency (SC27B) | Potency (TAB113) | max response (CRL-7250) -2.76% and -7.47% | outcome (HEK293) | outcome (HaCat [1]) | max response (KB-3-1) -1.15% | outcome (KB-3-1) | outcome (NIH3T3) | outcome (HACAT [2]; [3]) | outcome (HEK293T; [3])
active: Potency (TAB109) 2.24 µM | Potency (W2) 4.55 µM

O=C(O)C1CCCN(CCC=C(c2ccccc2)c2ccccc2)C1 (centres undefined)
inactive: outcome (CRL-7250) | max response (HEK293) 3.73% | max response (HaCat [1]) -1.89% | max response (KB-3-1) 5.05% | max response (NIH3T3) 3.07%

CCOC(=O)c1ccc(C#Cc2ccc3c(c2)C(C)(C)CCS3)nc1
inactive: Potency (JCK) | Potency (N140) | Potency (P93_24) | Potency (P94_40) | Potency (PAD) | Potency (PC15) | Potency (PC49) | Potency (SC27B) | max response (CRL-7250) -0.581% and -12.4% | outcome (HaCat [1]) | max response (KB-3-1) 5.71% and 0.466% | max response (NIH3T3) -3.55% | outcome (NIH3T3) | outcome (HACAT [2]; [3])

O=S(=O)(c1cccc2cnccc12)N1CCCNCC1
inactive: outcome (CRL-7250) | outcome (HaCat [1]) | max response (KB-3-1) -15.9% | outcome (KB-3-1) | max response (NIH3T3) 0.496% and -3.33% | outcome (HACAT [2]; [3]) | outcome (HEK293T; [3])

COc1cc2ncnc(Nc3cccc(Cl)c3)c2cc1OC
inactive: max response (NIH3T3) -25%
active: Potency (CRL-7250) 0.187 µM | Potency (HEK293) 0.372 µM | Potency (HaCat [1]) 16.6 nM and 1.46 µM | Potency (KB-3-1) 16.6 µM | Potency (NIH3T3) 2.09 µM
